# Source: the supplement of paper PMC12494721
# Structures can show the parent of a compound that is named as a salt. Values without a mark were called inactive.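 How the source made its calls: for the amine columns active = adjusted P below 0.05 in both replicates with a change the same way and a mean fold change under 0.8 or over 1.25; inactive = the rest.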
# System: Escherichia coli IAI1
# Assay: fold change of Putrescine concentration vs plate DMSO controls (fold change (ratio)); higher = more amine produced, active = hit call of the paper (significant change in both replicates, either direction)
# Details: incubation time: 27 h, anaerobic, 37 °C
# Outline: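 Using LC–triple-quadrupole MS with dynamic MRM, amines were quantified against external calibration curves and corrected for drift within each batch. Samples were whole anaerobic mGAM cultures of four gut strains, grown 27 h at 37 °C from OD 0.1 before 1:1 dilution, extracted with cold acetonitrile/methanol containing 0.1% formic acid and centrifuged. Compounds were present at 20 µM final (sweeteners at 50 µM final). The numbers are fold changes versus plate DMSO controls, each the mean of 2 biological replicates.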
row,SMILES,fold change of Putrescine concentration
1,CC(C)(C)NC[C@H](O)c1ccc(O)c(CO)c1 [Levalbuterol hydrochloride] (20 µM),1.24
2,C[N+]1(CCCCC[N+]2(C)CCCC2)CCCC1 [Pentolinium bitartrate] (20 µM),1.03
3,O=C1c2cccc(O)c2C(=O)c2c(O)cccc21 [Danthron] (20 µM),1.24
4,O=C(N/N=C/c1ccc([N+](=O)[O-])o1)c1ccc(O)cc1 [Nifuroxazide] (20 µM),0.759 (active)
5,COC(=O)Nc1nc2cc(Sc3ccccc3)ccc2[nH]1 [Fenbendazole] (20 µM),1.05
6,CN(C)CCOC(c1ccccc1)c1ccccc1.Cn1c(=O)c2[nH]c(Cl)nc2n(C)c1=O [Dimenhydrinate] (20 µM),0.995
7,CCc1ccc(C(=O)C(C)CN2CCCCC2)cc1 (centres undefined) [Eperisone Hydrochloride] (20 µM),0.986
8,CC12CC3CC(C)(C1)CC(N)(C3)C2 [Memantine hydrochloride] (20 µM),0.984
9,COc1ccc2[nH]cc(CCNC(C)=O)c2c1 [Melatonin] (20 µM),0.98
10,CCC(=O)O[C@]1(C(=O)CCl)[C@@H](C)C[C@H]2[C@@H]3CCC4=CC(=O)C=C[C@]4(C)[C@@]3(F)[C@@H](O)C[C@@]21C [Clobetasol propionate] (20 µM),0.988
11,CC[C@@H](CO)NCCN[C@@H](CC)CO [Ethambutol dihydrochloride] (20 µM),1.05
12,CC(=O)CC(c1ccc([N+](=O)[O-])cc1)c1c(O)c2ccccc2oc1=O (centres undefined) [Acenocoumarol] (20 µM),1.05
13,CCOC1O[C@H]([C@@H](COCc2ccccc2)OCc2ccccc2)[C@H](OCc2ccccc2)[C@H]1O (some centres undefined) [Tribenoside] (20 µM),1
14,COc1ccc(C[C@@H]2c3cc(OC)c(OC)cc3CC[N@+]2(C)CCC(=O)OCCCCCOC(=O)CC[N@@+]2(C)CCc3cc(OC)c(OC)cc3[C@H]2Cc2ccc(OC)c(OC)c2)cc1OC [Cisatracurium besylate] (20 µM),0.918
15,O=C1CN2Cc3c(ccc(Cl)c3Cl)N=C2N1 [Anagrelide] (20 µM),1.05
16,Cc1c(C)c2c(c(C)c1O)CCC(C)(C(=O)O)O2 (centres undefined) [Trolox] (20 µM),0.926
17,COc1cc(C(=O)NCc2ccc(OCCN(C)C)cc2)cc(OC)c1OC [Trimethobenzamide hydrochloride] (20 µM),1.05
18,CC=CC(=O)N(CC)c1ccccc1C [Crotamiton] (20 µM),1.02
19,CCOC(=O)C1=C(C)NC(C)=C(C(=O)OCC)C1c1ccccc1/C=C/C(=O)OC(C)(C)C [Lacidipine] (20 µM),0.962
20,CCOC(=O)CC(=O)N1CCSC1COc1ccccc1OC (centres undefined) [Moguisteine] (20 µM),0.997

row,SMILES,fold change of Putrescine concentration
1,CC(=O)OCC(=O)NCCCOc1cccc(CN2CCCCC2)c1 [Roxatidine acetate hydrochloride] (20 µM),1.27
2,Clc1ccc(C(Cn2ccnc2)OCc2csc3c(Cl)cccc23)c(Cl)c1 (centres undefined) [Sertaconazole nitrate] (20 µM),1.08
3,CC[N+](C)(CC)CCOC(=O)C1c2ccccc2Oc2ccccc21 [Methantheline bromide] (20 µM),1.04
4,CN1[C@@H]2CC[C@H]1C[C@@H](OC(c1ccccc1)c1ccccc1)C2 [Benztropine mesylate] (20 µM),1.03
5,Nc1c(Br)cc(Br)cc1CN[C@H]1CC[C@H](O)CC1 [Ambroxol hydrochloride] (20 µM),1.05
6,COCCCC/C(=N\OCCN)c1ccc(C(F)(F)F)cc1 [Fluvoxamine maleate] (20 µM),1.02
7,Clc1ccc(COC(Cn2ccnc2)c2ccc(Cl)cc2Cl)c(Cl)c1 (centres undefined) [Miconazole] (20 µM),1.2
8,CCCCCCCCCCCCCCCC[N+](C)(C)CCN(Cc1ccc(OC)cc1)c1ncccn1 [Thonzonium bromide] (20 µM),1.06
9,CCCN(CCC)C(=O)C(CCC(=O)O)NC(=O)c1ccccc1 (centres undefined) [Proglumide] (20 µM),1.31 (active)
10,CN(C)CCC(c1ccc(Br)cc1)c1ccccn1 (centres undefined) [Brompheniramine maleate] (20 µM),0.981
11,c1coc(CNc2ncnc3[nH]cnc23)c1 [Kinetin] (20 µM),1.08
12,C#C[C@]1(O)CC[C@H]2[C@@H]3CCC4=CC(=O)CC[C@@H]4[C@H]3CC[C@@]21C [Norethindrone] (20 µM),0.962
13,Oc1ncnc2[nH]ncc12 [Allopurinol] (20 µM),1.09
14,COc1ccc(CN(CCN(C)C)c2ccccn2)cc1 [Pyrilamine maleate] (20 µM),0.811
15,CC(C)(C#N)c1cc(Cn2cncn2)cc(C(C)(C)C#N)c1 [Anastrozole] (20 µM),1.06
16,COC1=CC(=O)C[C@@H](C)[C@]12Oc1c(Cl)c(OC)cc(OC)c1C2=O [Griseofulvin] (20 µM),1.01
17,CC(C)(C)NCC(O)COc1cccc2c1CC(O)C(O)C2 (centres undefined) [Nadolol] (20 µM),1.06
18,CC1=C(CC(=O)O)c2cc(F)ccc2/C1=C\c1ccc([S+](C)[O-])cc1 (centres undefined) [Sulindac] (20 µM),1.02
19,O=C1NCN(c2ccccc2)C12CCN(CCCC(c1ccc(F)cc1)c1ccc(F)cc1)CC2 [Fluspirilene] (20 µM),0.996
